# Assay results as given in PubChem BioAssay (EPA / NIEHS).
# Inconclusive results are not listed. Calls of active or inactive are those of the source. How the source made its calls, unless noted: active means hit-call score of the fitted dose curve at least 0.9, where 1 is the maximum; inconclusive means response in the unintended direction; inactive means score below 0.9.
# Experiments:
# DIO3 (gene 1735) = assay: CCTE_GLTED_hDIO3: CCTE's human Deiodinase 3 (DIO3) Inhibition Assay, Great Lakes Toxicology and Ecology Division (GLTED) Lab (AID 2284055);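 on AC50: potency is for inhibition seen as loss of released iodide signal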
# Outline: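 Human DIO3 from an adenovirus expression system is incubated 3 h with test chemical. Released iodide is quantified by Sandell-Kolthoff absorbance, in triplicate plates. Loss of signal is fitted relative to DMSO.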
# [1] = CCTE_Shafer_MEA_acute_AB: CCTE's Alamar Blue Assay for Cytotoxicity in the Neural Acute Assay, Shafer Lab (AID 2284069);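 further: active compounds lower the viability signal compared with DMSO wells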
# Outline: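 Cytotoxicity endpoint for acute MEA exposures of primary rat cortical neurons on day 13 or 15. Resazurin reduction is read fluorescently at 544/590 nm, with DMSO as the negative-control baseline.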
# [2] = CCTE_Shafer_MEA_acute_LDH: CCTE's Lactate Dehydrogenase Assay for Cytotoxicity in the Neural Acute Assay, Shafer Lab (AID 2284086);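 further: active means LDH release rises above DMSO vehicle level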
# Outline: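 Medium from rat cortical neuron MEA cultures sampled right after the 40 min compound-exposure recording; released LDH measured by absorbance at 490 nm. Analyzed as signal gain relative to DMSO.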
# [3] = CCTE_Shafer_MEA_dev_LDH: CCTE's Lactate Dehydrogenase Assay for Cytotoxicity in the Neural Network Formation Assay, Shafer Lab (AID 2284068);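 further: exposure for twelve days from plating with re-dosing on DIV 5 and 9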
# Outline: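 Developing rat cortical networks on MEA plates are exposed to compound for 12 days from plating. LDH activity is measured spectrophotometrically, with DMSO as baseline.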
# [4] = CCTE_Shafer_MEA_dev_AB: CCTE's Alamar Blue Assay for Cytotoxicity in the Neural Network Formation Assay, Shafer Lab (AID 2284083);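 further: resazurin reduction fluorescence as viability of cultured neurons; twelve days of exposure from plating with re-dosing on DIV 5 and 9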
# Outline: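 Cytotoxicity companion to the developmental MEA: primary rat cortical neurons, 12-day exposure starting day 0, compound refreshed DIV 5 and 9; resazurin fluorescence, fitted against DMSO vehicle.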
# [5] = CCTE_Shafer_MEA_dev_mutual_information_norm: CCTE's Neural Network Formation Assay for Mutual Information Normalization, Shafer Lab (AID 2284091; active means hit-call score of the fitted dose curve at least 0.9, where 1 is the maximum; inactive means score below 0.9;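 on AC50: potency is for a decrease in mutual information relative to DMSO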)
# Description: (§1) CCTE_Shafer_MEA_dev assay is conducted using Axion Biosystems 48 well microelectrode array (MEA) plates and Maestro recording system. Each well of the MEA plate contains a grid of 16 microelectrodes embedded in the culture surface. Electrically active cells, such as neurons, can be cultured over the electrodes, and electrical activity in these cells can be recorded extracellularly. The spontaneous firing of neurons is captured from each electrode on a microsecond timescale providing both temporally and spatially precise data. […] The CCTE_Shafer_MEA_dev assay uses primary cultures of rat cortical neurons. Recordings are made on days post-plating 5, 7, 9 and 12. As these cultures mature over time, neural networks develop functional activity and form cohesive networks in which electrical activity can be highly coordinated. CCTE_Shafer_MEA_dev_mutual_information_norm is 1 of 19 assay components of the CCTE_Shafer_MEA_dev assay. It is a measure of shared information between electrodes during a recording in a microelectrode array (MEA) using Axion Biosystems Maestro 768 channel amplifier with the AxIS adaptive spike detector. To collapse across multiple recordings made on days post-plating 5, 7, 9 and 12, the trapezoidal area-under-the-curve of the component is calculated.Data from the assay component CCTE_Shafer_MEA_dev_mutual_information_norm was analyzed into 1 assay endpoint. This assay endpoint, CCTE_Shafer_MEA_dev_mutual_information_norm, was analyzed in the negative analysis fitting direction relative to DMSO as the negative control and baseline of activity. Using a type of functional reporter, gain or loss-of-signal activity can be used to understand electrical activity.
# (§2) On the day prior to culture, each well was coated thoroughly with 150 uL of 0.05% polyethyleneimine (PEI, Sigma Cat P3143) in 50 mM HEPES (Sigma Cat H7523) at a pH of 8. The plate was incubated at 37C for one hour. PEI was rinsed out with 500 uL of sterile water three times. Plates were stored at 4C until the day of culture. This culture was plated at a seeding density of 1.5 x 10^5 cells/well on a 48-well MEA plate, prepared as described above. Cells were administered via a 25 uL media/laminin ([…]; Sigma Cat L2020-1MG) drop directly onto the microelectrode array, as adding the cells with the laminin results in better attachment than pre-coating with laminin. After 2 hours, an additional 475 uL of cortical media was added and the cells returned to the incubator. Exposure starts at day 0 of plating and is continued over twelve days of network development until the experiment is terminated. Cells are fed with fresh medium on DIV 5 and 9, following the recordings on those days. The entire volume of media in the well is exchanged and any vehicle or compound treatment is renewed. Complete details are found in OP-NHEERL/ISTD/SBB/TJS/2015-03-r0 (available on request, email shafer.tim@epa.gov). Measurement of the electrical activity is non-invasive, and recordings can be made from the same plate over multiple different days of the culture. In cortical neurons, this allows for the measurement of extracellular action potentials over the period during which networks form in the MEA plate.
# [6] = CCTE_Shafer_MEA_dev_correlation_coefficient_mean: CCTE's Neural Network Formation Assay for Mean Correlation Coefficient, Shafer Lab (AID 2284093; active means hit-call score of the fitted dose curve at least 0.9, where 1 is the maximum; inactive means score below 0.9;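 on AC50: well mean pairwise spike train correlation integrated as AUC over recording days 5 to 12; potency fitted for loss of correlation relative to DMSO vehicle wells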)
# Description: as §1, with “coordinated. CCTE_Shafer_MEA_dev_correlation_coefficient_mean” for “coordinated. CCTE_Shafer_MEA_dev_mutual_information_norm”, “It measures the correlation coefficent of spikes (action potential firings) between every pair of electrodes in” for “It is”, “a well” for “a measure of shared information between electrodes”, “detector. The pairwise correlations are averaged across active electrodes to report a well-mean value.” for “detector.”, “component CCTE_Shafer_MEA_dev_correlation_coefficient_mean” for “component CCTE_Shafer_MEA_dev_mutual_information_norm”, “endpoint, CCTE_Shafer_MEA_dev_correlation_coefficient_mean,” for “endpoint, CCTE_Shafer_MEA_dev_mutual_information_norm,”
# as §2
# [7] = IUF_NPC1b_proliferation_BrdU_72hr: Leibniz Research Institute for Environmental Medicine (IUF) 72-hour Neural Progenitor Cell Bromodeoxyuridine (BrdU) Proliferation Assay (NPC1b) (AID 2284207; active means hit-call score of the fitted dose curve at least 0.9, where 1 is the maximum; inactive means score below 0.9)
# Outline: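 Proliferation of primary human neural progenitor cells: 72 h compound treatment at 37C, 5% CO2, pH 7.2-7.6, in EGF/FGF-containing medium. Readout is BrdU uptake (last 16 h) by chemiluminescent ELISA, normalised to DMSO.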
# [8] = IUF_NPC1a_proliferation_area_72hr: Leibniz Research Institute for Environmental Medicine (IUF) 72-hour Neural Progenitor Cell Proliferation Area Assay (NPC1a) (AID 2284208; active means hit-call score of the fitted dose curve at least 0.9, where 1 is the maximum; inactive means score below 0.9)
# Outline: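 hNPC spheres (human fetal cortex, GW 16-19), one per poly-Hema U-bottom well; EGF+FGF medium; dosed day 0, no re-dosing; 72 h, 37C, 5% CO2; phase-contrast sphere area; DMSO = baseline; minus-GF = positive ctrl.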
# [9] = IUF_NPC1_viability_72hr: Viability Assessment at 72 hours in the Leibniz Research Institute for Environmental Medicine (IUF) Neural Progenitor Cell Proliferation Assay (NPC1) (AID 2284209; active means hit-call score of the fitted dose curve at least 0.9, where 1 is the maximum; inactive means score below 0.9)
# Description: IUF_NPC1 is a cell-based, multiplexed assay that uses hNPC, a human primary neural progenitor cells, with measurements taken at 72 hours after chemical dosing in a 96-well plate. Human neural progenitor cells (hNPC) are generated from human fetal brain cortex at gestational week (GW) 16-19. Grown in suspension culture and under proliferative conditions (proliferation media and growth factors), these cells represent neural progenitor cell proliferation. In the NPC1 assay, hNPC's are exposed to the test compound for 72h. Cell proliferation is assessed as an increase in sphere area using automated phase contrast imaging and as incorporation of Bromodeoxyuridine (BrdU) during DNA synthesis using a luminescence-based cell proliferation ELISA. In parallel, the cell viability is assessed using an alamar blue viability assay and the cytotoxicity using a lactate dehydrogenase dependent membrane integrity assay.IUF_NPC1_viability_72hr is one of 4 assay components measured from the IUF_NPC1 assay. It is designed to measure cell viability assessed as mitochondria-dependent reduction of resazurin to resorufin using the alamar blue cell viability assay. Viability is measured as a fluorescence signal (relative fluorescence unit) in a multiplate reader. […]
compound,measurement,setting,value
CCCCCCCCOC(=O)c1cc(O)c(O)c(O)c1,AC50,DIO3 (gene 1735),76.5 µM (active)
same,outcome,[1],inactive
same,outcome,[2],inactive
CN(C[C@@H](CC[N+]12CCC(C3CCCCC3)(CC1)CC2)c1ccc(Cl)c(Cl)c1)C(=O)c1cc(C(F)(F)F)cc(C(F)(F)F)c1,AC50,DIO3 (gene 1735),81.9 µM (active)
same,AC50,[1],20 µM (active)
same,outcome,[2],inactive
c1ccc2n[nH]nc2c1,outcome,[1],inactive
same,outcome,[2],inactive
CC[C@@H]1C[C@H](N(Cc2cc(C(F)(F)F)cc(C(F)(F)F)c2)C(C)=O)c2cc(C(F)(F)F)ccc2N1C(=O)OC(C)C,outcome,[1],inactive
COc1cc(C(=O)NC2CCN(C)CC2)ccc1Nc1ncc2c(n1)N(C1CCCC1)CC(F)(F)C(=O)N2C,outcome,[1],inactive
same,outcome,[2],inactive
CC(=O)N1CCN(c2ccc(OC[C@H]3CO[C@](Cn4ccnc4)(c4ccc(Cl)cc4Cl)O3)cc2)CC1,outcome,[1],inactive
same,outcome,[2],inactive
Cc1c2ccccc2c(C)c2c1ccc1ccccc12,outcome,[1],inactive
same,outcome,[2],inactive
CCCCCCCCCCCO,AC50,DIO3 (gene 1735),152 µM (active)
CN1C(=O)CC[C@H]1c1cccnc1,outcome,[3],inactive
same,outcome,[1],inactive
same,outcome,[4],inactive
same,outcome,[5],inactive
same,outcome,[6],inactive
CC1=CC(=O)/C(=C(/C)O)C(=O)O1,outcome,[1],inactive
same,outcome,[2],inactive
O=C(O)c1ccccc1-n1cc(C(=O)O)c(=O)c2cc(Nc3c(F)cc(F)cc3Cl)c(Cl)cc21,outcome,[1],inactive
same,outcome,[2],inactive
O=c1[nH]sc2ccccc12,outcome,[1],inactive
same,outcome,[2],inactive
NCc1cccc(C2CCN(C(=O)c3ccc(C#Cc4ccccc4F)o3)CC2)c1,AC50,DIO3 (gene 1735),23.3 µM (active)
same,outcome,[1],inactive
same,outcome,[2],inactive
Clc1ccccc1C(c1ccccc1)(c1ccccc1)n1ccnc1,outcome,[1],inactive
same,outcome,[2],inactive
same,outcome,[5],inactive
same,outcome,[6],inactive
CC(O)CC(C)(C)O (stereo not drawn),outcome,[1],inactive
same,outcome,[2],inactive
CC/C(=C(/CC)c1ccc(O)cc1)c1ccc(O)cc1,AC50,[3],19.5 µM (active)
same,outcome,[1],inactive
same,outcome,[4],inactive
same,AC50,[5],0.864 µM (active)
same,AC50,[6],5.98 µM (active)
O=CCCCC=O,AC50,DIO3 (gene 1735),9.03 µM (active)
CN(C)C(=O)C1(N2CCCCC2)CCN(CC[C@@]2(c3ccc(Cl)c(Cl)c3)CN(C(=O)c3ccccc3)CCO2)CC1,outcome,DIO3 (gene 1735),inactive
same,outcome,[1],inactive
same,outcome,[2],inactive
CC(C)(C)c1cc(/C=C2\SC(N)=NC2=O)cc(C(C)(C)C)c1O,AC50,DIO3 (gene 1735),19.9 µM (active)
same,outcome,[1],inactive
C[C@]12CC[C@@H]3c4ccc(O)cc4CC[C@H]3[C@@H]1CC[C@H]2O,outcome,[1],inactive
CCCCCCCCCCCCO,AC50,DIO3 (gene 1735),82.6 µM (active)
same,outcome,[1],inactive
CC(C)(C)c1csc(-c2cc3cc(OCc4ccccc4CC(=O)O)ccc3o2)n1,AC50,DIO3 (gene 1735),148 µM (active)
Cc1cc2c(cc1C(F)(F)F)N(C(=O)Nc1ccc(Oc3cccnc3C)nc1)CC2,outcome,[1],inactive
same,outcome,[2],inactive
CCOC(=O)O[C@H](C)OC(=O)c1ccc2c(c1)cc(C(=O)NC1CCN(C(C)C)CC1)n2Cc1cc(-c2ccc(Cl)s2)on1,AC50,DIO3 (gene 1735),1.16 µM (active)
NC(=O)c1nc(-c2cccc(-c3cc(F)ccc3OCC(F)(F)C(F)(F)F)c2)n[nH]1,AC50,DIO3 (gene 1735),182 µM (active)
same,outcome,[1],inactive
same,outcome,[2],inactive
CN(C)c1ccc(C(=C2C=CC(=[N+](C)C)C=C2)c2ccc(N(C)C)cc2)cc1,AC50,DIO3 (gene 1735),22.6 µM (active)
same,AC50,[1],11.2 µM (active)
same,AC50,[2],7.76 µM (active)
c1ccc2ccccc2c1,outcome,[3],inactive
same,outcome,[5],inactive
same,outcome,[6],inactive
Oc1ccccc1,outcome,[3],inactive
same,outcome,[5],inactive
same,outcome,[6],inactive
CO[C@H]1/C=C/O[C@@]2(C)Oc3c(C)c(O)c4c(O)c(c(/C=N/N5CCN(C)CC5)c(O)c4c3C2=O)NC(=O)/C(C)=C\C=C\[C@H](C)[C@H](O)[C@@H](C)[C@@H](O)[C@@H](C)[C@H](OC(C)=O)[C@@H]1C,outcome,[1],inactive
same,outcome,[2],inactive
OC12N=C(c3ccccc3)SC1Cc1cc(Cl)ccc12 (stereo not drawn),AC50,DIO3 (gene 1735),86.5 µM (active)
same,outcome,[1],inactive
same,outcome,[2],inactive
O=C1O[C@H]([C@@H](O)CO)C(O)=C1O,outcome,[1],inactive
same,outcome,[4],inactive
same,outcome,[2],inactive
same,outcome,[5],inactive
same,outcome,[6],inactive
same,AC50,[7],0.215 µM (active)
same,outcome,[8],inactive
same,outcome,[9],inactive
COc1cccc([C@H](O)C2CCN(CCc3ccc(F)cc3)CC2)c1OC,outcome,[1],inactive
same,outcome,[2],inactive
CC(C)(c1cc(Br)c(O)c(Br)c1)c1cc(Br)c(O)c(Br)c1,AC50,DIO3 (gene 1735),37.8 µM (active)
same,outcome,[3],inactive
same,outcome,[1],inactive
same,outcome,[5],inactive
same,outcome,[6],inactive
same,outcome,[7],inactive
same,outcome,[8],inactive
same,outcome,[9],inactive
CCN(CC)C(=O)c1cc(S(=O)(=O)Cc2ccccc2)c(N2CCC(c3ccccc3)CC2)cc1N(CC)CCN(C)C,AC50,DIO3 (gene 1735),53.4 µM (active)
same,outcome,[1],inactive
same,outcome,[2],inactive
CCCCCCCCCCCC[N+](C)(C)C,AC50,DIO3 (gene 1735),119 µM (active)
